We go through 81 compounds from publication PMC4336329 (PLoS ONE, 2015).

Among all 310,000 compounds or so, about 14,000 (4.5%) showed an effect of 50% or more. Effects have a minus sign here. For the sample, strong results were picked, then their nearest neighbours and some compounds at random.
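Also: peak tail current of the secondary pulse compared with the same well before compound.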

For this test, the target named is human ether-à-go-go-related gene (hERG) potassium channel (human, UniProt Q12809). Kind of test: primary screen, population patch clamp on CHO cells stably expressing hERG; higher = less effect of the substance.
human ether-à-go-go-related gene (hERG) potassium channel, sequence (Q12809 whole entry, looked up): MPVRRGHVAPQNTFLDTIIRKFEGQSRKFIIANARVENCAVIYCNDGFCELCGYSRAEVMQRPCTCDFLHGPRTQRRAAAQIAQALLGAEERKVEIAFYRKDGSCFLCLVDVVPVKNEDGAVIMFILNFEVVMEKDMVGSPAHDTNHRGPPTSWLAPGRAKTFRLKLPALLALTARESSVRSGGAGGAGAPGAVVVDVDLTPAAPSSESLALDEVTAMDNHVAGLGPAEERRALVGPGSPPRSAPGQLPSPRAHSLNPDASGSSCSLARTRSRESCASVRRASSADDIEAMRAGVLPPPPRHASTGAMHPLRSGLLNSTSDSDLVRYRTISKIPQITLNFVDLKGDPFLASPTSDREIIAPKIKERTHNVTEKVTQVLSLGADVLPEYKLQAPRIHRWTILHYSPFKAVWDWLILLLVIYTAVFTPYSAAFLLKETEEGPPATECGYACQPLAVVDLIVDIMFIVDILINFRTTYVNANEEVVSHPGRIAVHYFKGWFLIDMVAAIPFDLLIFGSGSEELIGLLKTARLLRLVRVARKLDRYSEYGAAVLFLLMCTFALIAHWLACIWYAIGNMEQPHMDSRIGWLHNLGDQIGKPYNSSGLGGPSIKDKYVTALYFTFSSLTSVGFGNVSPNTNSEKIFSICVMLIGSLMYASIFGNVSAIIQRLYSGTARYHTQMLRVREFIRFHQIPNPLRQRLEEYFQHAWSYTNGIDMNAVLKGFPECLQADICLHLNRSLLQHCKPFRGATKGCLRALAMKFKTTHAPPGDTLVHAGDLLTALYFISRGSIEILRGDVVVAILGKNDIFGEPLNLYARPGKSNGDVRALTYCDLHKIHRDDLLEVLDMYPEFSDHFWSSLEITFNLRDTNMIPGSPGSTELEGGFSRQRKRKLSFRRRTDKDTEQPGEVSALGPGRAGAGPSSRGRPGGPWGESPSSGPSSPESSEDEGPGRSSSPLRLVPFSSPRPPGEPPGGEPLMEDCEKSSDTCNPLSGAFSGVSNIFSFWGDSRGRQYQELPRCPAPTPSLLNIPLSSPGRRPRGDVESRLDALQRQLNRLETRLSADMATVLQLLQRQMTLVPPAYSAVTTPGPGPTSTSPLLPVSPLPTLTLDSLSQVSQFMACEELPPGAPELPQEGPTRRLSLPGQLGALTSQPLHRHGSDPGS
`Cc1ccc(C(C)C)c(Oc2nnnn2-c2ccccc2)c1`: the “hERG current change (%, negative = inhibition) at 10uM” value was 14.2%. Turning to `COc1ccc(N2CCN(C(C)C(=O)N(C)Cc3ccccc3)CC2)cc1` (stereo not drawn), the “hERG current change (%, negative = inhibition) at 10uM” value was determined as -17.3%.

Turning to `CCOC(=O)COc1ccc(C(=O)Nc2cccc(Cl)c2C)cc1`, the “hERG current change (%, negative = inhibition) at 10uM” value is 18.9%. In the case of `CCOC(=O)N1CCC(N2CCN(Cc3ccccc3)C(CCO)C2)CC1` (stereo not drawn), the “hERG current change (%, negative = inhibition) at 10uM” value is -9.9%. The figure for `O=C(Nc1cccnc1)c1cnn2c(C(F)F)cc(C3CC3)nc12` is -57.6%; for `COc1ccc2[nH]c(=O)c(CN(CCO)S(=O)(=O)c3c(C)ccc4nsnc34)cc2c1` it is -3.86%. The figure for `O=C(CSc1ccc([N+](=O)[O-])cn1)Nc1ccc(N2CCOCC2)c(Cl)c1` is -33.2%. For `CCN(CC)CCn1c(NC(=O)c2ccc(C(F)(F)F)cc2)nc2ccccc21`, the “hERG current change (%, negative = inhibition) at 10uM” value came to -25.7%.

`CCc1cc(C(=O)c2ccc(OC)cc2)c(N)s1`: the “hERG current change (%, negative = inhibition) at 10uM” value is -12.7%. The figure for `CCCSc1nc2sc3c(c2c(=O)n1CC)CC(C)(C)OC3` is 3.41%; for `Cc1cc(Cl)ccc1N(CC(=O)NCc1ccccc1)S(C)(=O)=O` it is -1.12%; for `CN(C)C(=O)CSc1nnc([C@H](Cc2ccccc2)NC(=O)OC(C)(C)C)o1` it is 5.98%. `Cl.Fc1ccccc1COc1ccc(Br)cc1CNCc1ccncc1`: the “hERG current change (%, negative = inhibition) at 10uM” value is listed as -70.2%. The figure for `Cc1oc(-c2ccc(Cl)cc2)nc1CN1CCCN(C(=O)c2ccco2)CC1` is -72.4%; for `COc1ccc(OCC(=O)N2CCN(C(=O)c3ccccc3)CC2)cc1` it is -12.6%. With `COc1ccc(CC(=O)Nc2cccc(-c3nnc(-c4cccc(C)c4)o3)c2)cc1OC`, the “hERG current change (%, negative = inhibition) at 10uM” value is listed as 11.3%. The figure for `O=C1CN(S(=O)(=O)c2cccc(Cl)c2Cl)c2ccccc2N1` is 3.58%; for `Cc1ccc(Cn2c(Cc3ccccc3)nc3ccccc32)cc1` it is -10.1%. For the compound `Cc1ccc(-c2csc(NC(=O)c3ccc4c(=O)n5c(nc4c3)CCCCC5)n2)cc1`, the “hERG current change (%, negative = inhibition) at 10uM” value is on record as -6.65%. In the case of `CC(=O)Oc1ccc2oc(-c3ccccc3)c(C(N)=O)c2c1`, the “hERG current change (%, negative = inhibition) at 10uM” value was -14.1%.

For `COc1cccc(NS(=O)(=O)c2cc3c(cc2C)NC(=O)CO3)c1`, the “hERG current change (%, negative = inhibition) at 10uM” value was determined as -38.7%. Turning to `CCOc1ccccc1-n1c(=O)c2ccccc2c2ccccc2c1=O`, the “hERG current change (%, negative = inhibition) at 10uM” value is -6.99%. Under `COc1ccc(N=Cc2c(O)[nH]c3ccccc23)cc1` stands 0.417%. The figure for `Cc1ccc(CNC(=O)c2nc3nc(C)cc(C)n3n2)cc1` is 14.4%. For `CCCN(C(=O)CCOc1ccc(C(C)(C)C)cc1)c1c(N)n(Cc2ccccc2)c(=O)[nH]c1=O`, the “hERG current change (%, negative = inhibition) at 10uM” value is 29.7%. With `O=C(NCc1ncc(C(F)(F)F)cc1Cl)Nc1ccccc1`, the “hERG current change (%, negative = inhibition) at 10uM” value is given as 3.57%.

For `CN(C)Cc1ccccc1Sc1ccccc1Br`, the “hERG current change (%, negative = inhibition) at 10uM” value was determined as -36.5%. Under `COCc1cc(=O)[nH]c(Nc2nc(C)c3ccccc3n2)n1` stands -8.74%; under `c1ccc2c(c1)Cc1ccccc1O2`, 14.7%; under `CCOc1cccc(OCCOCCNC(C)(C)C)c1.O=C(O)C(=O)O`, 3.71%.

Consider `O=C(Cn1ncc2c3ccccc3n(Cc3ccccc3)c2c1=O)NCCN1CCOCC1`, for which the “hERG current change (%, negative = inhibition) at 10uM” value is on record as -57%. The figure for `CC(C)C(NC(=O)OCc1ccccc1)C(=O)OCC(=O)N1CCCCC1` (stereo not drawn) is -7.36%; for `CCOC(=O)c1cnn(C)c1NC(=O)c1ccc(Cl)cc1Cl` it is -24.5%.

Turning to `O=C(c1ccc(Br)cc1)N1CCC2(CC1)NCCc1[nH]cnc12`, the “hERG current change (%, negative = inhibition) at 10uM” value is on record as -65.8%. Under `Cn1c(SCC(=O)Nc2ccc(F)cc2)nnc1-c1cccnc1` stands -11.5%. For the compound `CCC(=O)NC(=S)N1CCN(c2ccc([N+](=O)[O-])cc2Cl)CC1`, the “hERG current change (%, negative = inhibition) at 10uM” value is listed as -26.4%. Under `O=C(/C=N/O)Nc1ccccc1C(=O)O` stands -13.7%; under `Cc1ncc(CN2CCC(CO)(CCOc3ccccc3)CC2)s1`, -70.1%; under `CCN1CCN(C(c2ccccc2)c2nnnn2Cc2ccc3c(c2)OCO3)CC1.Cl` (stereo not drawn), -39.1%.

With `Cc1ccccc1OCC(O)CN.Cl.O` (stereo not drawn), the “hERG current change (%, negative = inhibition) at 10uM” value stood at -1.72%. `O=C(CO/N=C/c1ccccc1OC(F)F)NCc1ccco1`: the “hERG current change (%, negative = inhibition) at 10uM” value was -5.06%.

On to `Cc1nnc(NC(=O)C2CCCO2)s1` (stereo not drawn), for which the “hERG current change (%, negative = inhibition) at 10uM” value came to 3.17%. Regarding `Cc1ccc2cc(CNC(C)(C)C)c(=O)[nH]c2c1`, the “hERG current change (%, negative = inhibition) at 10uM” value is listed as -19%. The figure for `CC(C)(C)NC(=O)CN(C(=O)CCC(=O)Nc1nccs1)c1ccc(F)cc1` is 12.6%; for `O=C(NC1CCN(S(=O)(=O)c2cccc(F)c2)CC1)c1ccc(F)cc1` it is 14.6%. Under `Cc1cc(O)cc(C)c1Cl` stands -2.78%; under `CN(c1ccccc1)c1ccc(/C=C(\CCC(=O)O)c2nc3ccccc3s2)cc1[N+](=O)[O-]`, 44.6%. Take `CCn1c(SCC(=O)Nc2ccccc2)nnc1-c1cccs1`: the “hERG current change (%, negative = inhibition) at 10uM” value is -70.8%. For the compound `CCOc1ccc(S(=O)(=O)Nc2ccccn2)c2ccccc12`, the “hERG current change (%, negative = inhibition) at 10uM” value is 10.7%.

With `CCCCN1CC[C@H]2C=CC[C@@H](C(=O)NCc3ccc(OC)cc3)[C@H]2C1=O`, the “hERG current change (%, negative = inhibition) at 10uM” value is reported as 2.71%. The figure for `Cl.c1ccc(C(c2nnnn2Cc2ccco2)N2CCN(C3CCCC3)CC2)cc1` (stereo not drawn) is -53.5%; for `Cc1cc2oc(=O)cc(C)c2c(=O)o1` it is -65.8%. Turning to `CC(CNC(=O)CCC(=O)N1CCOc2ccccc21)c1ccccc1` (stereo not drawn), the “hERG current change (%, negative = inhibition) at 10uM” value is recorded as -9.84%. Under `O=C(CCN1C(=O)/C(=C/c2ccc(F)cc2)SC1=S)NCCCn1ccnc1` stands -63.6%. Take `COc1ccc(N2CCN(C(CNS(=O)(=O)c3cccs3)c3cccnc3)CC2)cc1` (stereo not drawn): the “hERG current change (%, negative = inhibition) at 10uM” value is on record as -72.5%. With `Oc1c(N=NC(=S)Nc2ccccc2F)c2ccccc2n1Cc1ccc(F)cc1`, the “hERG current change (%, negative = inhibition) at 10uM” value is 18.7%.

Take `O=C(Nc1c2c(nn1-c1ccccc1)CS(=O)(=O)C2)C1CCCC1`: the “hERG current change (%, negative = inhibition) at 10uM” value is listed as -0.437%. Turning to `Cc1ccc(N(CC(=O)N2CCCCC2)S(=O)(=O)c2ccc(C)cc2)cc1`, the “hERG current change (%, negative = inhibition) at 10uM” value is listed as -20.9%. Under `COc1ccc(CCNC(=O)C2CC(c3cccc([N+](=O)[O-])c3)=NO2)cc1` (stereo not drawn) stands -21.8%; under `O=C(CN1C(=O)CNC1=O)Nc1cccc(C(F)(F)F)c1`, 8.56%; under `CCOC(=O)N1CCN(S(=O)(=O)Cc2ccccc2)CC1`, 15.5%. For the compound `CC1=CC(=C(C#N)c2nc3ccccc3s2)C=C(C)N1c1ccc(F)cc1F`, the “hERG current change (%, negative = inhibition) at 10uM” value was 13.3%. The figure for `Cl.O=C(NCCN1CCN(c2ccccc2)CC1)c1ccccc1F` is -11%; for `CCCCCCCCCC(=O)N/N=C(\C)c1cccnc1` it is 9.29%; for `CCCCCCn1c(SCC(C)C)nc2c1c(=O)[nH]c(=O)n2C` it is 10.3%.

As to `Cc1ccc(NC(=O)CCC(=O)Nc2ccc(C)cc2)cc1`, the “hERG current change (%, negative = inhibition) at 10uM” value was 12.2%.

For `CCc1c(C)nc2cc(-c3cc(OC)cc(OC)c3)nn2c1N1CCN(CCN2CCOCC2)CC1`, the “hERG current change (%, negative = inhibition) at 10uM” value is -33.5%. For `O=C(COc1ccccc1-c1ccccc1)NCc1ccco1`, the “hERG current change (%, negative = inhibition) at 10uM” value is given as -28%. Take `COCc1c(C(=O)N2CCN(CCOc3ccccc3)CC2)oc2ccccc12`: the “hERG current change (%, negative = inhibition) at 10uM” value is reported as -63.5%. Under `CCOc1ccccc1-c1nc(CN2CCCN(C(=O)c3ccco3)CC2)c(C)o1` stands 9.83%; under `CCn1cc(C(=O)N2CCN(Cc3ccc4c(c3)OCO4)CC2)c(=O)c2ccc(C)nc21`, -1.84%; under `COc1ccc(OC)c(-c2csc(NC(=O)Cc3ccccc3OC)n2)c1`, -0.305%. The figure for `CC1CCCN(CCCNC(=O)c2cc3c(Cl)nc4ccccc4c3s2)C1` (stereo not drawn) is -55.6%.

With `CC(C)CC(C(=O)NCc1ccccn1)N1C(=O)c2ccccc2C1=O` (stereo not drawn), the “hERG current change (%, negative = inhibition) at 10uM” value is on record as -1.75%.

In the case of `O=C(O)C(=O)O.OCc1ccccc1OCCCN1CCC(Cc2ccccc2)CC1`, the “hERG current change (%, negative = inhibition) at 10uM” value is given as -75%. The figure for `F[B-](F)(F)F.OCC[NH+]=c1cc(-c2ccccc2)oc2ccc(Cl)cc12` is -71.3%; for `O=C(c1ccc(Cl)c(S(=O)(=O)N2CCCCCC2)c1)N1CCN(c2ccc(O)cc2)CC1` it is -50.4%; for `Cn1c(=S)[nH]c2c(c1=O)C(C)(C)Cc1ccccc1-2` it is 10.9%.

Turning to `Cc1ccc(C2NC(=O)c3c(sc(C)c3C)N2)c(O)c1` (stereo not drawn), the “hERG current change (%, negative = inhibition) at 10uM” value is listed as -3.45%. The figure for `CC(=O)Nc1ccc2nc(-c3ccco3)[nH]c2c1` is 7.99%; for `Cc1ccc(S(=O)(=O)N2CCC(C(=O)NC3CC3)CC2)cc1` it is -5.59%.
